Source: PubChem BioAssay
An excerpt weighted towards active compounds, which were near 4.2% of everything screened.
TCR act: activators of T cell receptors; Potency, µM (highest dose often 9.22 µM), for inactives: top-dose activation of IL-2 secretion, hits mostly activators; primary human leukocytes, anti-CD3, IL-2 HTRF, 48 h; 330,000 tested, under 10 active; also: % of control where 0% means no effect
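1) Mix primary human leukocytes, a-CD3 beads and compound. 2) Incubate 48 hr. 3) Add HTRF IL-2 reagents (a-IL-2-K, a-IL-2-d2).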
uPA surface inh: inhibitors of cell surface uPA generation; cell surface uPA generation assay, qHTS; Potency, µM (top dose mostly 38.3 µM), inactives show top-dose activity change, negative = inhibition, most hits filed as inhibitors; actives 0.31% (n = 330,000); active = well fitted inhibition curve with a large enough effect; inconclusive = small, poorly fitted or top-dose-only effect; inactive = no such curve, though single readings can be large or run the other way; tested in mouse RAW 264.7 cells; also: potency is read from the fitted curve at half-maximal effect; % is scaled to controls: 0 for no effect and ±100 for the full control effect; nearly all actives have a fitted effect of over 55% in size
ClpP mod: qHTS Assay for Activators of ClpP; ATP-dependent Clp protease proteolytic subunit (Bacillus subtilis (strain 168)), P80244; purified B. subtilis ClpP, FRET peptide cleavage, 20 min; actives 1.9% (n = 340,000); Potency, µM (series often up to 57.5 µM), for inactives: at the highest dose activity change, negative = active; active = well fitted falling curve with a large enough effect; inconclusive = small, poorly fitted or top-dose-only effect; inactive = no such curve, though single readings can be large or run the other way; also: potency is read from the fitted curve at half-maximal effect; the source files actives as falling curves though it sought activators and does not explain the sign; nearly all actives have a fitted effect of over 65% in size
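FRET quenching reversal measured ClpP activation: 10 microg/mL B. subtilis ClpP at pH 8 with the FRET-FV decapeptide, read at 430 nm after 320 nm excitation. The 20-min minus 0-min signal was scaled between DMSO/no-enzyme wells and ADEP (5.8 microM final).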
Sfp PPTase inh: blocks B. subtilis Sfp PPTase activity. Q9F4F7. Potency, µM, for the others: largest response in the series, negative = inhibition, actives largely listed as inhibitors. AID 1490. actives 3.5% (n = 310,000). Biochemical Sfp PPTase activity, qHTS;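 also: the enzyme is Sfp with the accession as filed and its product quenches rhodamine fluorescence; potency is read from the fitted curve at half-maximal effect; 0% = enzyme reaction without inhibitor and -100% = no enzyme wells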
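Compounds were incubated with enzyme (final 15 nM) for 15 min at room temperature before substrate addition started the reaction. Fluorescence at 525 nm excitation, 598 nm emission was recorded immediately and after 30 minutes.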
* marks the source's active call; other numbers are inactive results; ? = inconclusive; / = no result given; ! = a repeat was not active; [ ] = dose if it differs, or a comment. Unless noted, calls follow the shape of the dose curve; as a rule, active = well fitted curve in the direction sought with a large enough effect; inconclusive = small, poorly fitted or top-dose-only effect, or another doubt; inactive = no such curve, though single readings can be large; an effect the other way counts as inactive or inconclusive.

SMILES	TCR act	uPA surface inh	ClpP mod	Sfp PPTase inh
CCCCC[C@H](O)/C=C/[C@H]1C=CC(=O)[C@@H]1C/C=C\CCCC(=O)O	/	/	/	56µM*!
O=C(CC1CC1)Nc1ccc2c(c1)[C@H]1C[C@H](CC(=O)N3CCc4ccccc4C3)O[C@@H](CO)[C@H]1O2	/	/	-2%	/
O=S(=O)(O)c1cc(O)c2c(O)c(N=Nc3cc(Cl)ccc3O)c(S(=O)(=O)O)cc2c1	10%	-6%	/	?
Cn1c(=O)c(-c2cc(F)cc(F)c2)nc2cnc(Oc3cccc(Cl)c3)nc21	/	/	/	-1%
O=C1C2CC(O)CN2C(=S)N1Cc1ccccc1 (stereo not drawn)	3%	6%	-2%	50µM*
N=C1S/C(=C\c2ccco2)C(=O)N1c1ccc2c(c1)OCO2	12%	-8%	/	?
Cc1c(Cl)cccc1NC(=O)Nc1nnc(N(C)Cc2ccccc2)s1	/	/	0%	/
Cc1ccccc1Cc1c(C)nc2c(C(=O)NCc3ccco3)cnn2c1C	-4%	/	32µM*	50µM*
Cc1ccccc1OCCOC(=O)c1cc(S(=O)(=O)N2CCCCC2)ccc1N1CCOCC1	1%	-7%	-11%	/
C/C(=N\NC(=O)c1ccc(Br)o1)c1cc2c(cc1NC(=O)CCC(=O)O)OCO2	/	4%	1%	45µM*
O=C(Nc1ccc(N2CCCCC2)c(C(=O)O)c1)c1ccco1	-9%	-5%	-1%	5%
CN1C=CC=C/C1=C1\SC(=S)N(C2CCCCC2)C1=O	5%	/	2%	-18%
CCCCCCCCCCCCCCCC[n+]1ccc(C)cc1	/	/	-1%	/
CN(C(=O)c1cccs1)c1ccccc1C(=O)O	-49%	1%	20µM*	6%
Cc1ccc2[nH]c(=O)c(C(c3nnnn3CC3CCCO3)N3CCOCC3)cc2c1 (stereo not drawn)	1%	/	22µM*	-9%
COc1ccc2[nH]c(=O)c(C(c3nnnn3CC3CCCO3)N3CCc4ccccc4C3)cc2c1 (stereo not drawn)	1%	-3%	32µM*	4%
c1ccc(-c2ccc(-c3csc4ncnc(Sc5nnnn5-c5ccccc5)c34)cc2)cc1	/	/	-14%	/
Cc1cccc(N2CCN(S(=O)(=O)c3ccc4c(c3)C(C(C)C)C(=O)N4)CC2)c1C (stereo not drawn)	/	/	-1%	/
Cn1c2nc3ccccc3c-2nc2ccccc21	/	/	-2%	/
CC(C)(C)OC(=O)CN1C(=O)S/C(=C\c2ccc(-c3cccc(C(=O)O)c3)o2)C1=O	/	/	/	7%
COc1ccccc1CNC(=O)CSC1=Nc2ccccc2N=C(c2ccc(F)cc2)C1	/	/	-1%	/
COc1ccc(CCN2C(=O)C3C4C=CC(C5CC45)C3C2=O)cc1OC (stereo not drawn)	-1%	-3%	-13%	11%
COCc1cc(S(=O)c2ccc(Cl)cc2)nc(C)n1 (stereo not drawn)	3%	5µM*	1%	79µM*
CCCCC1=CC2=C(c3ccco3)C(=O)C(C)(OC(=O)c3ccc(OC)cc3)C(=O)C2=CN1c1ccc(OC)cc1 (stereo not drawn)	-11%	-7%	1%	-16%
COc1cc(/C=N/Nc2nc3c(c(=O)n(C)c(=O)n3C)n2Cc2ccccc2)ccc1OC(=O)c1ccco1	1%[46.1 µM]	8%	32µM*	7%
SMILES	TCR act	uPA surface inh	ClpP mod	Sfp PPTase inh
c1ccc(CCc2nn3c(Cc4ccccc4)nnc3s2)cc1	2%	/	-2%	22µM*
CC1CCN(C(=O)Nc2ccc3nc(-c4ccco4)c(-c4ccco4)nc3c2)CC1	/	/	-4%	/
COc1ccc(C(=O)Nn2cnc3scc(-c4cccs4)c3c2=O)c(O)c1	10%	1%	32µM*	25%
COc1ccc(NC(=S)N2CCC(N(C)CC3CCCO3)CC2)cc1Cl (stereo not drawn)	-2%	2%	-4%	40µM*
C=CCn1c(COc2cccc3cccnc23)nnc1SCC(=O)O	5%	2%	28µM*	-11%
O=C(/C=C/c1ccc([N+](=O)[O-])cc1)Nc1cccc(C(=O)Nc2ccccc2C(=O)O)c1	-3%	-17%	0%	22%
Cc1c(Cl)cccc1NC(=O)CC(c1ccc(F)cc1)N1Cc2ccccc2C1=O (stereo not drawn)	/	/	-3%	/
CC(C)(C)NC(=O)C(c1cc2ccccc2o1)n1c(-c2ccc(-c3ccccc3)cc2)nc2ccccc21 (stereo not drawn)	/	/	4%	/
Cc1ccc(C(=O)OCC(=O)c2ccccc2)cc1	-8%	3%	14µM*	8%
CCCCCCC1CC(CCc2nc(=S)[nH][nH]2)C(=O)O1 (stereo not drawn)	-3%[46.1 µM]	3%	2%	-29%
CCc1ccc(N(C)S(=O)(=O)c2ccc3[nH]cc(C(=O)NCC4CCCO4)c(=O)c3c2)cc1 (stereo not drawn)	/	/	-19%	/
C=CCOC(=O)C(C(C)=O)C(NC(=O)OC)c1cccs1 (stereo not drawn)	/	/	/	8%
CN(Cc1cnc2nc(N)nc(N)c2n1)c1ccc(C(=O)NC(CCC(=O)O)C(=O)O)cc1 (stereo not drawn)	1%	-11%	16µM*	16%
CCC(C)C(=O)OC1CCC=C2C=CC(C)C(CCC3CC(O)CC(=O)O3)C21 (stereo not drawn)	-2%	-14%	1%	/
OCCN1CCN(c2ncnc3c2c(-c2ccccc2)cn3-c2ccc(Br)cc2)CC1	1%	12%	1%	22µM*
O=C(O)c1cc(-c2ccco2)nc2ccccc12	-3%	-6%	4%	35µM*
Cc1cccc(N2C(=O)C(Cl)=C(Nc3c(C)n(C)n(-c4ccccc4)c3=O)C2=O)c1C	-29%	5%	-1%	56µM*
CC(=O)Nc1sc(C)c(C)c1C(=O)OCC(=O)N(C)C1CCS(=O)(=O)C1 (stereo not drawn)	-4%[46.1 µM]	-5%	35µM*	8%
COc1cccc(C2C(C#N)=C(N)Oc3cc(C)n(Cc4ccco4)c(=O)c32)c1 (stereo not drawn)	0%	5%	0%	7.9µM*
C/C=C\C(=O)Nc1cccc(C2=NOC3(C2)C[C@@H](C(N)=O)N(C(=O)C2(C)CC2)C3)c1 (stereo partly drawn)	-5%	-3%	1%	13%
COc1ccc(CCN2C(=O)C3C4C=CC(C3C2=O)C2C(=O)N(CCc3ccc(OC)c(OC)c3)C(=O)C42)cc1OC (stereo not drawn)	0%	/	1.8µM*	12%
COc1ccc2nc(C)c3c(c2c1)OC(C)C3 (stereo not drawn)	3%	-6%	?	15%
N#Cc1ccc(-c2csc(NC3=NCCCCC3)n2)cc1	3%[46.1 µM]	-5%	?	-11%
COc1cccc(C(=O)CSc2nnnn2C)c1	0%	-2%	-1%	50µM*
Nc1c(S(=O)(=O)c2cc(Cl)ccc2Cl)c2nc3ccccc3nc2n1CCN1CCOCC1	-3%	/	?	-13%
SMILES	TCR act	uPA surface inh	ClpP mod	Sfp PPTase inh
CCc1ccccc1NC(=O)Cn1c2ncccc2c(=O)n1-c1ccccc1	/	/	4%	/
O=C(O)c1cccc(-n2c(-c3cnccn3)n[nH]c2=S)c1	2%	0%	/	28µM*
CC(C)CCN=Cc1c(O)n(-c2ccccc2)c(=O)c2ccccc12	/	12%	-6%	56µM*
O=C(CSc1ccc(-c2ccco2)nn1)NCc1ccccc1	-11%[46.1 µM]	2%	-13%	22µM*
CS(=O)(=O)N(Cc1ccc(C(=O)NN=C2CCCCCC2)cc1)c1ccccc1	-3%[46.1 µM]	-4%	32µM*	-10%
Cc1ccc(-c2nc(-c3cccnc3)sc2CC(=O)O)cc1	5%	-1%	3%	17%
N#Cc1cccc(-c2csc(C(O)c3ccco3)n2)c1 (stereo not drawn)	/	/	-2%	/
CC(C)CCNC(=O)C(CC(C)C)NC(=O)C1OC1C(=O)O (stereo not drawn)	/	/	/	1%
COc1ccc(-c2cc3ccccc3n2CC(O)CNC(CO)(CO)CO)cc1 (stereo not drawn)	0%	/	35µM*	9%
O=C(O)C1CCCCC1C(=O)Nc1nc(-c2ccc(Cl)s2)cs1 (stereo not drawn)	/	-5%	/	22µM*
